Shown are actives, neighbours in structure and some others; about 3.1% of the full set was active somewhere.
p53null 32C kill: selectivity test: cytotoxicity in p53 null cells, permissive temperature; H1299-neo p53 null cells, ATP luminescence, 24 h, 32C; Potency, µM (highest dose often 46.1 µM), for the others: at the highest dose activity change, negative = cytotoxicity, hits mostly cytotoxic; 55,000 tested, 0.62% active; AID 903;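 further: potency means the concentration at half of the fitted maximal effect; 0% = DMSO only and -100% = full killing by 100 µM tamoxifen; nearly all actives have a fitted effect of over 55% in size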
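H1299-neo, 600 cells/well; overnight 37C; cpd up to 46 uM, 24 h at 32C; ATPlite luminescence after 20 min RT; normalized to DMSO (0%) and tamoxifen 100 uM (100% kill); Hill-fit AC50.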
p53null 39C kill: p53 null cell cytotoxicity, nonpermissive temperature. H1299 p53-null (neo) cells, 39C, ATPlite viability, 24 h. 55,000 tested, 0.97% active. Potency, µM (top dose mostly 46.1 µM), for inactives: at the highest dose activity, negative = cell killing, hits mostly cytotoxic;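 further: potency means the concentration at half of the fitted maximal effect; 0% = DMSO only and -100% = full killing by 100 µM tamoxifen; nearly all actives have a fitted effect of over 50% in size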
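Concentration-response (up to 46 uM) was run for 24 h at the nonpermissive 39C on H1299-p53A138V or H1299-neo cells. ATP content was measured with ATPlite luminescence. AC50 values were Hill-modeled after normalizing between DMSO and 100 uM tamoxifen killing.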
PMP22 txn prim: modulates PMP22 transcription in S16 Schwann cells. S16 Pmp22-F2sN Schwann cells, FLuc/NLuc coincidence luminescence, 24 h. Potency, µM (highest dose often 57.5 µM), for inactives: at the top dose activity change, negative = inhibition, usual class: inhibitors. 43,000 tested, 2% active; active means clear falling dose curves in both reporters; inconclusive means both reporters move, but less clearly or upward; inactive means either reporter flat; the % is the NLuc reporter signal; further: potency means the concentration at half of the fitted maximal effect; on the % scale 0 is the no-effect control and ±100 the full control effect
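Rat S16 Pmp22-F2sN cells, 500-1,000/well in phenol red-free DMEM + 10% FBS, compound-treated 24 h (37C, 5% CO2). Luminescence: FLuc read, Stop&Glo added, NLuc read.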
pS6 MEF inh: inhibitors of mTORC1 signaling in Tsc2-/- p53-/- MEF cells; Tsc2-/- p53-/- MEF, phospho-rpS6 immunofluorescence/PI, 24 h; Potency, µM (highest dose often 38.3 µM), inactives show top-dose activity change, negative = inhibition, hits mostly inhibitors; 44,000 tested, 0.78% active;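 further: potency means the concentration at half of the fitted maximal effect; plate controls were DMSO for no effect and rapamycin for full effect; nearly all actives have a fitted effect of over 50% in size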
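Plate MEFs (Tsc2-/-, p53-/-, empty vector) in DMEM/10% FBS; after 24 h add compound, incubate 24 h at 37 degree Celsius; fix in PFA/TX-100, block, stain phospho-rpS6 and 10 uM PI; scan at 488 nm; report % positive cells.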
OvCa metastasis: inhibitors of ovarian cancer cell adhesion and invasion in omental model; Potency, µM (top dose mostly 45.8 µM), for inactives: at the highest dose activity change, negative = inhibition, most hits filed as inhibitors; SKOV3ip1-GFP adhesion/invasion on 3D omental model, fluorescence; 46,000 tested, 0.1% active; AID 1963576;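 further: potency means the concentration at half of the fitted maximal effect; plate controls were DMSO wells for no effect and tomatine positive control wells for full effect; nearly all actives have a fitted effect of over 65% in size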
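Adhesion/invasion was scored as fixed GFP-labeled SKOV3ip1 cell counts (488/509 nm), normalized to DMSO and tomatine controls. Cancer cells in serum-free medium, with four compound doses (0.36-46 umol/L), sat 2 hr at RT then 16 hr at 37 C on a 48 hr fibroblast/mesothelial/ECM culture.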
S16 viability: toxic to S16 Pmp22-F2sN Schwann cells; S16 Pmp22-F2sN Schwann cells viability, CellTiter-Glo, 24 h; Potency, µM (titrated, usually from 57.5 µM), for the others: at the highest dose activity change, negative = cytotoxicity, hits mostly cytotoxic; AID 1508642; 43,000 tested, 0.48% active; further: potency means the concentration at half of the fitted maximal effect; on the % scale 0 is the no-effect control and ±100 the full control effect; nearly all actives have a fitted effect of over 65% in size
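Seed 500-1,000 S16 Pmp22-F2sN cells per well in phenol-red-free DMEM with 10% heat-inactivated FBS; pin-add 23 nL compound; incubate 24 h at 37C; add CellTiter-Glo, wait 15 min protected from light; read luminescence.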
NLuc sat counter: inhibits NanoLuc at saturating substrate, PMP22 counter-screen; Potency, µM (top dose mostly 57.5 µM), for the others: at the top dose activity change, negative = inhibition, actives largely listed as inhibitors; Secreted NLuc enzyme (filtered S16 cell medium), Nano-Glo luminescence; AID 1508638; shares compounds with PMP22 txn prim; 690 tested, 4% active; further: potency means the concentration at half of the fitted maximal effect; on the % scale 0 is the no-effect control and ±100 the full control effect
NLuc Km ctr: NanoLuc inhibition at Km substrate, PMP22 artifact check; shares compounds with PMP22 txn prim; secreted NLuc enzyme, coelenterazine luminescence, Km conditions; Potency, µM (series often up to 57.5 µM), inactives show at the top dose activity change, negative = inhibition, hits mostly inhibitors; 690 tested, 5% active; AID 1508639; further: potency means the concentration at half of the fitted maximal effect; on the % scale 0 is the no-effect control and ±100 the full control effect
FLuc counter: inhibits firefly luciferase, PMP22 counter-screen; shares compounds with PMP22 txn prim; purified P. pyralis FLuc, luminescence, 10 min; Potency, µM (top dose mostly 57.5 µM), for inactives: at the top dose activity, negative = inhibition, hits mostly inhibitors; 690 tested, under 10 active; further: % of control where 0% means no effect
Target sequence (P08659 whole entry, looked up): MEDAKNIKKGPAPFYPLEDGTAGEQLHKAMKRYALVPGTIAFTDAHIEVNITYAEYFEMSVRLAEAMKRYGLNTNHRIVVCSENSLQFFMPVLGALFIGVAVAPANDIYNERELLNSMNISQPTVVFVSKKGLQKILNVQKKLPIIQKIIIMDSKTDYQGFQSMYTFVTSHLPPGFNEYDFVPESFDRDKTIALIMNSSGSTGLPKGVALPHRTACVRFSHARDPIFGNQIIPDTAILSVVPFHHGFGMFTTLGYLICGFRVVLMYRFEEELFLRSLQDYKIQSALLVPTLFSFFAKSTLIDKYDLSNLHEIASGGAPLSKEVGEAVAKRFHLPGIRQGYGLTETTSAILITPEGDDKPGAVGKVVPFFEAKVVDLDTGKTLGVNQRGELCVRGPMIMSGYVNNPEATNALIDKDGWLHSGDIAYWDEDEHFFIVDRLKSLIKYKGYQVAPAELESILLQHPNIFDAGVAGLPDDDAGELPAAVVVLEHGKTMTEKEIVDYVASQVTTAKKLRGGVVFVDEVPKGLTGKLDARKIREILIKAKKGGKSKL
S16 viab conf: confirmation of cytotoxicity in S16 Pmp22-F2sN Schwann cells (luciferase reporters placed in the Pmp22 gene); shares compounds with PMP22 txn prim; S16 Schwann cells viability, CellTiter-Glo ATP luminescence, 24 h; Potency, µM (highest dose often 57.5 µM), inactives show top-dose activity change, negative = viability loss, actives largely listed as cytotoxic; 690 tested, 7% active; further: potency means the concentration at half of the fitted maximal effect; on the % scale 0 is the no-effect control and ±100 the full control effect
PMP22 txn cnf: confirmation of modulators of PMP22 gene transcription in S16 cells; shares compounds with PMP22 txn prim; S16 Schwann cells Pmp22-F2sN, dual luciferase, 24 h; Potency, µM (top dose mostly 57.5 µM), for inactives: top-dose activity change, negative = inhibition, most hits filed as inhibitors; 690 tested, 22% active; active means clear falling dose curves in both reporters; inconclusive means both reporters move, but less clearly or upward; inactive means either reporter flat; the % is the FLuc reporter signal; further: potency means the concentration at half of the fitted maximal effect
PMP22 HiBiT cnf: rat PMP22 protein level modulation, confirmatory; shares compounds with PMP22 txn prim; S16 Schwann cells Pmp22-HiBiT, luminescence, 48 h; Potency, µM (highest dose often 27.9 µM), without a hit: at the top dose activity change, negative = inhibition, hits mostly inhibitors; 95 tested, under 10 active; AID 1508647
Target sequence (P25094 whole entry, looked up): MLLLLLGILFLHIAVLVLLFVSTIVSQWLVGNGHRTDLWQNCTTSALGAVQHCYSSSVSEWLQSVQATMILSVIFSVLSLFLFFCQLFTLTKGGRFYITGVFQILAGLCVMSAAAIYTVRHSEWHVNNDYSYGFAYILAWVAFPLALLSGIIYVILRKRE
Numbers without * were called inactive; i = inactive; u = inconclusive; x = no result shown. Unless noted, the call rests on the fitted dose curve; in most records, active means well fitted curve in the direction sought with a large enough effect; inconclusive means small, poorly fitted or top-dose-only effect, or another doubt; inactive means no such curve, though single readings can be large; an effect the other way counts as inactive or inconclusive.

SMILES | p53null 32C kill | p53null 39C kill | PMP22 txn prim | pS6 MEF inh | OvCa metastasis | S16 viability | NLuc sat counter | NLuc Km ctr | FLuc counter | S16 viab conf | PMP22 txn cnf | others
Nc1cccc2c1C(=O)N(C1CCC(=O)NC1=O)C2=O (stereo unspecified) | x | x | x | x | -8% | x | x | x | x | x | x
COc1ccc(OCc2ccc(-c3nc(C#N)c(N4CCC(C)CC4)o3)o2)cc1 | 0% | 16% | 6.7µM* | -2% | -4% | -3% | -10% | 0% | 0% | 8% | -3%
Cc1ccc(/C=C/c2onc(C)c2S(=O)(=O)N2CCC(C(=O)N3CCN(c4ccccc4F)CC3)CC2)cc1 | 2% | 1% | -17% | -4% | 7% | 9% | x | x | x | x | x
COc1cc(Nc2ncc3c(n2)-c2ccc(Cl)cc2C(c2c(F)cccc2OC)=NC3)ccc1C(=O)O | x | x | x | x | -9% | x | x | x | x | x | x
O=C(CSc1nnc(-c2ccccc2Cl)o1)Nc1ccc2c(c1)OCCO2 | -7% | -8% | x | x | x | x | x | x | x | x | x
COc1ccc2c(c1)CC(C(=O)Nc1ccc(OC)cc1OC)CO2 (stereo unspecified) | -3% | 4% | -15% | -19% | 19% | -3% | x | x | x | x | x
Cc1cnc(NC(=O)Nc2cc(Br)c(C)cc2OC[C@@H]2CNCCO2)cn1 | x | x | x | x | 4% | x | x | x | x | x | x
COc1cc2ccccc2cc1C(=O)Nc1ccc2oc(-c3cccc(Cl)c3Cl)nc2c1 | 3% | 37% | 4.2µM* | u | -2% | u | -10% | 1% | -28% | 27µM* | 12µM*
CN1CCN(c2cc(C(=O)Nc3ccc4c(c3)-c3c(c(C(N)=O)nn3-c3ccc(F)cc3)CC4)c(Cl)cn2)CC1 | x | x | x | x | -25% | x | x | x | x | x | x
O=C1NC(=O)C(=Cc2ccc3nccc(-c4ccncc4)c3c2)S1 | x | x | x | x | -15% | x | x | x | x | x | x
Cc1ccc(C)n1-c1nnc(N2CCCC(C(=O)NCc3cccc(F)c3)C2)s1 (stereo unspecified) | -6% | -3% | 15µM* | -10% | i | -15% | -6% | -13% | 0% | -1% | u
CCCS(=O)(=O)c1ncc(Cl)c(C(=O)Nc2c(C(=O)Nc3ccccc3)oc3ccccc23)n1 | -29% | 16µM* | 7.1µM* | 2.1µM* | -12% | u | -13% | 1.4µM* | 6% | 17µM* | 8.2µM*
COCCCn1c(=N)c(C(=O)NC2CCCC2)cc2c(=O)n3cccc(C)c3nc21 | 3% | 7% | u | -1% | i | 8% | -6% | 1% | 3% | 20% | u
Cc1cnc(-c2cc(N3CCN(C(=O)CCS(C)(=O)=O)CC3)ncc2Cl)c(C)c1 | x | x | x | x | 17% | x | x | x | x | x | x
CCCn1c(/C=C/c2ccccc2)nc2ccccc21 | 16µM* | u | -11% | -8% | -1% | -5% | x | x | x | x | x
COc1ccc2nc(NC(=O)c3nc(SCc4cccc(C)c4)ncc3Cl)sc2c1 | 1% | -20% | 10µM* | 3% | i | 4% | -9% | 5% | 5% | u | u
CCS(=O)(=O)c1nc(S(=O)(=O)c2ccc(Cl)cc2)c(NCc2ccccc2Cl)s1 | -2% | 0% | 4.8µM* | -16% | 17% | -26% | u | u | 8% | 4% | -21%
Cc1ccnc(NC(c2cccc(O)c2)c2ccc3ccc(C)nc3c2O)c1 (stereo unspecified) | -8% | -7% | u | u | -3% | -2% | x | x | x | x | x
C[C@H](CCC(=O)O)[C@H]1CCC2C3C[C@H](O)[C@@H]4C[C@H](O)CC[C@]4(C)C3CC[C@@]21C (stereo partly specified) | x | x | x | x | 21% | x | x | x | x | x | x
O=C(Nc1ccccc1F)c1ccc2c(Cl)c3c(nc2c1)CCC3 | 1.3µM* | 1.6µM* | u | 0% | -16% | 0% | x | x | x | x | x
Cc1ccc(CNC(=O)CSc2c3c(nc4ccc(Cl)cc24)CCCC3)cc1 | 2% | -12% | 10µM* | -11% | i | 1% | -13% | u | -5% | 5% | -17%
CCc1nnc(NC(=O)c2nc(S(C)(=O)=O)ncc2Cl)s1 | 6% | -11% | 9.5µM* | u | -8% | u | u | u | -4% | u | 14µM* | PMP22 HiBiT cnf=u
COc1ccc(OC)c(CNS(=O)(=O)c2ccc3[nH]c4c(c3c2)CCCCC4)c1 | 9% | 39% | 15µM* | -8% | 14% | -18% | -11% | u | 2% | 1% | -16%

Screening results (PubChem)
